Records with an inconclusive call do not appear. Active and inactive are the calls of the source. Calls come from the whole dose curve; as a rule, active = well fitted inhibition curve with a large enough effect; inconclusive = small, poorly fitted or top-dose-only effect, or effect the other way; inactive = flat fitted curve, though single readings scatter.
Experiment: VP16 selectivity assay for inhibitors of ROR gamma transcriptional activity
Conditions: Drosophila Schneider Gal4-VP16 UAS-luciferase reporter, 20 h; series mostly up to 92.2 µM
In short: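 Luciferase luminescence read after 20 hr induction with 700 uM (final) copper sulfate at ambient temperature, following 1 hr compound pretreatment. Counter-screen uses Schneider cells carrying metallothionein-driven Gal4 DBD–VP16 and a UAS-Photinus luciferase reporter.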

Potency, inactive:
COc1cc(O)c(C(CC(=O)N2CCC(C)CC2)c2ccc(OC)c(OC)c2)c(OC)c1 (stereo not given)
COc1cc(O)c(C(CC(=O)N2CC(C)CC(C)C2)c2ccc(O)cc2)c(OC)c1 (stereo not given)
COc1cc(OC)c2c(c1)OC(=O)CC2c1ccc2c(c1)OCO2 (stereo not given)
COc1cc(O)c([C@H](CC(=O)N2CC(C)CC(C)C2)c2ccc3c(c2)OCO3)c(OC)c1 (stereo not given in full)
COc1cc(O)c(C(CC(=O)N(Cc2ccccc2)Cc2ccccc2)c2ccc3c(c2)OCO3)c(OC)c1 (stereo not given)
COc1cc(O)c(C(CC(=O)N2CCCCC2)c2ccc3c(c2)OCO3)c(OC)c1 (stereo not given)
CC(C)(C)OC(=O)N1CCC[C@H]1C(=O)N1CCC(C(=O)N[C@H](Cc2ccccc2)C(=O)NCc2ccc(F)cc2)CC1
COc1ccc(C(=O)Nc2cc(-c3ccc(C)cc3)no2)cc1
CCC(=O)C1CCCN(C(=O)CC(c2ccc3c(c2)OCO3)c2c(O)cc(OC)cc2OC)C1 (stereo not given)
COc1cc(O)c(C(CC(=O)N2CCC(c3ccccc3)CC2)c2ccc3c(c2)OCO3)c(OC)c1 (stereo not given)

Potency, active:
COc1cc(OC)c(C(c2ccccc2)C(C)(C)C(=O)N2CC(C)CC(C)C2)c(OC)c1 (stereo not given) 18.2 µM
CCN(CC)c1ccc(/C=N/n2c(-c3ccccc3Br)n[nH]c2=S)cc1 2.04 µM
COc1cc(O)c(C(CC(=O)N2CCCC(C)C2)c2ccc(C)cc2)c(OC)c1 (stereo not given) 45.7 µM
O=C(NC(=S)Nc1nc(-c2ccccc2)cs1)c1cccnc1 25.7 µM
c1ccc(Cn2c(-c3ccccc3)c[n+]3c2SCCC3)cc1 45.7 µM

Reference: PubChem BioAssay AID489036 (National Center for Advancing Translational Sciences (NCATS), 2010)
